From PubChem BioAssay
The sample as a whole holds a higher share of hits than the screen did.
HIV RNase H inh-1: blocks HIV-1 RNase H cleavage of RNA/DNA duplex; P04585; RT-RNase H RNA/DNA duplex cleavage, fluorescence; inhibition, % at 10 µM; hit rate 1.9% among 65,000; AID 565; in the data active = inhibition above about 50%
RmlC RmlD mix: RmlC/RmlD inhibition, mixture screen. RmlC/RmlD coupled enzyme inhibition, 384-well mixture HTS. hit rate 0.39% among 110,000. inhibition, % at 5.5 µM; in the data active = inhibition above about 30%, passing the limit was not always enough; inconclusive = no clear call, values can overlap the other calls
HIV RNase H inh-2: confirmation of HIV-1 reverse transcriptase RNase H inhibitors. shares compounds with HIV RNase H inh-1. Recombinant RT RNase H, fluorescent RNA/DNA duplex cleavage. inhibition, % at 10 µM. hit rate 39% among 1,000. AID 651; in the data active = inhibition above about 48%; inconclusive = no clear call, values can overlap the other calls
RmlCD artifact: shows fluorescent artifact in RmlC/RmlD assay, dose-response counter-screen | shares compounds with RmlC RmlD mix | RmlC/RmlD assay fluorescence artifact counter-screen | calls only | hit rate 96% among 360 | AID 1696; call rule not given here;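 also: compound alone with no enzyme and no substrates present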
Each line names hits and unclear results; the compound was inactive in the other large screens (follow-up assays come after a bar, where shown).

CCOc1ncccc1C(=O)OCC(=O)Nc1cc(C(=O)OC)ccc1C(=O)OC	none (no result: RmlC RmlD mix)
Cc1cccc(C)c1NC(=O)CSCC(=O)c1ccc(O)c(O)c1	HIV RNase H inh-1 87.5 | HIV RNase H inh-2 61.5
COc1nc(N2CCCC2)nc(-n2cc(-c3ccccc3)nn2)n1	none (no result: RmlC RmlD mix)
O=C(CSc1ccc2nnc(-c3cccc(F)c3)n2n1)NCC1CCCO1 (stereo not drawn)	HIV RNase H inh-1 73.3 | HIV RNase H inh-2 inactive
O=C(Nc1nc(-c2ccncc2)cs1)c1ccco1	HIV RNase H inh-1 58.6 | HIV RNase H inh-2 55.7
CC(C)CNC(=O)c1c(N)n(/N=C/c2ccccn2)c2nc3ccccc3nc12	HIV RNase H inh-1 61.1 | HIV RNase H inh-2 62.9
N#CC1=C(N)SC(N)=C(C#N)C1CCC1CCCCC1	HIV RNase H inh-1 80.3 | HIV RNase H inh-2 inconclusive
COc1cccc(C2(O)CCN(C(=O)C3CCC3)CC2)c1	none
O=c1/c(=C\c2cccn2-c2ccccc2)sc2nc3ccccc3n12	HIV RNase H inh-1 89.4 | HIV RNase H inh-2 60.7
Cc1ccc(C)c(N=C2NC(=O)CS2)c1	none
Cn1c(=O)[nH]c2sc3c(c2c1=O)CC(C)(C)OC3	none (no result: HIV RNase H inh-1)
N=c1c(C(=O)NCC2CCCO2)cc2c(=O)n3ccccc3nc2n1Cc1cccnc1 (stereo not drawn)	none
COC(=O)c1cccc(Oc2nc(N3CCOCC3)nc(N3CCOCC3)n2)c1	none (no result: RmlC RmlD mix)
Nn1c(-c2ccco2)n[nH]c1=S	none
Cc1cc(C)c2c(n1)nn1c(N3CCN(Cc4ccccc4)CC3)cc(C)nc21	none (no result: RmlC RmlD mix)
Cc1sccc1C1C(C#N)=C(N)SC(N)=C1C#N	HIV RNase H inh-1 59.9 (no result: RmlC RmlD mix) | HIV RNase H inh-2 inactive
CCOc1ccc(C(=O)c2cc([N+](=O)[O-])ccc2Cl)cc1	none (no result: HIV RNase H inh-1)
O=c1cc(/C=C/c2ccccc2)oc2ccccc12	none (no result: HIV RNase H inh-1)
O=C(CSc1nnc2sc3ccccc3n12)c1ccco1	none
CS(=O)(=O)c1ccc(CNC(=O)C2(C(F)(F)F)C/C(=C\Cc3ccccc3)CCCO2)cc1 (stereo not drawn)	none (no result: HIV RNase H inh-1)
COC(=O)C[C@H]1c2cc(C(F)(F)F)ccc2S(=O)(=O)N1Cc1ccc(OC)cc1	none (no result: HIV RNase H inh-1)
Cn1c(=O)c2c3c(sc2n2c(SCC(=O)c4ccc(Cl)cc4)nnc12)COC(C)(C)C3	none (no result: RmlC RmlD mix)
CCOC(=O)c1c(-c2cccs2)csc1NC(=O)CC(C)C	none (no result: HIV RNase H inh-1)
CCCCNC(=O)c1cn(C)c2ccc(S(=O)(=O)N3CCOCC3)cc2c1=O	none (no result: RmlC RmlD mix)
Cc1nn(-c2ccc(F)cc2)c(Cl)c1/C=C(\CCC(=O)O)c1nc2ccccc2s1	none (no result: HIV RNase H inh-1)
Cc1cc(C2C(C#N)=C(N)SC(N)=C2C#N)c(C)s1	none (no result: RmlC RmlD mix)
O=c1oc2c3c4c(cc2cc1-c1nc2ccccc2[nH]1)CCCN4CCC3	none (no result: RmlC RmlD mix)
O=C1NC2=C(C(=O)CCC2)C(c2ccc3ncccc3c2)N1 (stereo not drawn)	none
CCOC(=O)C1=C(C)S/C(=C\N(C)C)C1=O	none
CCOc1ccc(C(=O)OCC(=O)Nc2cc(C)on2)cc1OCC	none (no result: HIV RNase H inh-1)
CSc1nc(C)cc(C)c1C#N	none (no result: HIV RNase H inh-1)
Cc1ccccc1C(=O)Nc1ccc(Cl)cn1	none
COc1cc2[nH]c(=O)n(CCCCCC(=O)N3CC=C(c4ccccc4)CC3)c(=O)c2cc1OC	none (no result: HIV RNase H inh-1)
Cc1nc2sc(C(=O)O)c(N)c2c2c1COC(C)(C)C2	none
Cc1cc(C)c(C#N)c(=N)o1	HIV RNase H inh-1 92.8 (no result: RmlC RmlD mix) | HIV RNase H inh-2 73.8
Cc1oncc1C(=S)Nc1ccccc1	HIV RNase H inh-1 74.3 | HIV RNase H inh-2 inactive
CN1CCN(Cc2c(O)ccc3occ(C(=O)c4ccccc4)c23)CC1	none
CC(C)(C)NC(=O)c1cccc(NC(=O)c2cccc(O)c2)c1	none (no result: HIV RNase H inh-1)
Cc1c(Cc2ccccc2)sc(N)c1C(N)=O	HIV RNase H inh-1 81.7 | HIV RNase H inh-2 inconclusive
COC(=O)c1ccccc1NC(=O)Cn1cnc2c(cnn2-c2ccccc2)c1=O	HIV RNase H inh-1 74.2 | HIV RNase H inh-2 inactive
CCCCCCNC(=O)c1c(N)n(/N=C/c2ccco2)c2nc3ccccc3nc12	HIV RNase H inh-1 71.2 (no result: RmlC RmlD mix) | HIV RNase H inh-2 88.4
CC1CCCCN1Cc1nc2c(c(=O)n(C)c(=O)n2C)n1Cc1cccc2ccccc12 (stereo not drawn)	none (no result: RmlC RmlD mix)
O=c1cc(CN2CCN(c3ccccc3)CC2)c2cc(O)c(-c3ccccc3)cc2o1	HIV RNase H inh-1 72.9 | HIV RNase H inh-2 68.9
O=C(CSc1ccc2nnc(-c3cccnc3)n2n1)NCC1CCCO1 (stereo not drawn)	none
CC(=O)C(C(C)=O)c1c(Cl)c(O)c(O)c2c(C(=O)c3ccccc3)coc12	HIV RNase H inh-1 100.3 | HIV RNase H inh-2 63.9
CC(C)c1ccc2oc(-c3ccc(NC(=O)c4ncn[nH]4)cc3)nc2c1	HIV RNase H inh-1 74.0 | HIV RNase H inh-2 58.2
Cn1c(=O)c2c(nc(CN3CCN(C(=O)c4ccco4)CC3)n2Cc2ccc(Cl)cc2)n(C)c1=O	RmlC RmlD mix inconclusive
COc1ccc(N2CCN(Cc3cc(=O)oc4cc5c(cc34)CCCC5)CC2)cc1	HIV RNase H inh-1 81.5 | HIV RNase H inh-2 62.7
COc1ccc(C2CC(=O)C(C=NCCN3CCN(C(C)=O)CC3)=C(O)C2)cc1 (stereo not drawn)	none (no result: HIV RNase H inh-1)
Cc1nc2cc(C(=O)O)ccc2s1	none
CCC(C)N1CCCCC1C(=O)Nc1c(C)cc(C)cc1C (stereo not drawn)	none (no result: HIV RNase H inh-1)
COc1cccc(N2CCN(Cc3coc4c(Cl)cc(Cl)cc4c3=O)CC2)c1	none (no result: RmlC RmlD mix)
Cc1ccc2cc3cc(C(=O)NCCC(C)C)oc3nc2c1	none (no result: RmlC RmlD mix)
CCC(C)c1ccc2oc(-c3ccc(NC(=O)c4ncn[nH]4)cc3)nc2c1 (stereo not drawn)	HIV RNase H inh-1 64.3 | HIV RNase H inh-2 71.0
CC(C)=CCc1cc2c(=O)c3c(O)c4c(cc3oc2c(O)c1O)OC(C)C4(C)C (stereo not drawn)	none (no result: HIV RNase H inh-1)
CCn1cc(C(=O)OCC(=O)N(C)C2CCS(=O)(=O)C2)c(=O)c2ccc(C)nc21 (stereo not drawn)	none
CCOC(=O)c1nn(-c2ccc(C)c(C)c2)c(=O)c2c(N)scc12	none (no result: HIV RNase H inh-1)
COCc1n[nH]c(=S)n1-c1cccc2ccccc12	none
CC(=O)O[C@H]1CC[C@]2(C)[C@H]3CC=C4[C@@H]5[C@@H](C)[C@H](C)CC[C@]5(C(=O)O)CC[C@@]4(C)[C@]3(C)CC[C@H]2C1(C)C	none (no result: HIV RNase H inh-1)
COC1(OC)C=CC(=O)C=C1NC(=O)c1ccccc1OC(C)=O	none (no result: HIV RNase H inh-1)
COC(=O)c1c(CSc2ccc(C)c(C)c2)noc1C(=O)NCc1ccc(OC)cc1	none (no result: HIV RNase H inh-1)
CCCCn1c(=O)[nH]c(=O)c2c1nc(-c1ccc(-c3ccccc3Br)o1)n2CCOC	none (no result: HIV RNase H inh-1)
Cc1nn(CCc2nc(-c3ccco3)cs2)c2[nH]c(=O)cc(C(F)(F)F)c12	HIV RNase H inh-1 87.6 | HIV RNase H inh-2 68.6
Cc1ccc(-n2c(O)c(C=Nc3ccc4c(c3)OCO4)c3ccccc3c2=O)cc1C	none (no result: HIV RNase H inh-1)
Cc1cc(O)c(C(C)C)cc1N=C1CSC(=O)N1	HIV RNase H inh-1 66.9 | HIV RNase H inh-2 inconclusive
COC(=O)c1sc(NC(=O)CSc2nnnn2-c2ccc(C)cc2C)nc1C	HIV RNase H inh-1 63.8 | HIV RNase H inh-2 inactive
COCCn1c(-c2ccc(-c3ccccc3Cl)o2)nc2c1c(=O)[nH]c(=O)n2CC(C)C	HIV RNase H inh-1 73.0, RmlC RmlD mix 143.8 | HIV RNase H inh-2 72.6 | RmlCD artifact active
COc1cc(C(=O)OCC(=O)Nc2cc(C)on2)ccc1OCc1ccccc1Cl	HIV RNase H inh-1 51.7 | HIV RNase H inh-2 inactive
CCOC(=O)Cc1cc(=O)[nH]c(/N=C(/NC(=O)c2ccccc2)Nc2ccccc2C(F)(F)F)n1	none (no result: HIV RNase H inh-1)
Cc1cccc(-n2c(O)c(C=Nc3ccc4c(c3)OCO4)c3ccccc3c2=O)n1	HIV RNase H inh-1 65.3 | HIV RNase H inh-2 inactive
Cc1ccc(O)c(C(=O)c2cnc3c(c2)CN(C)C(=O)N3)c1	none (no result: HIV RNase H inh-1)
O=C(Nc1ccc2nc(-c3cccs3)c(-c3cccs3)nc2c1)N1CCOCC1	none
Cc1cccc(C)c1NC(=O)CSCC(=O)O	none (no result: RmlC RmlD mix)
Cc1nc2c(c(=O)n1CC1CCCO1)c1nc3ccccc3nc1n2Cc1ccc2c(c1)OCO2 (stereo not drawn)	none (no result: RmlC RmlD mix)
COc1ccc(NC(=O)c2cnc3sccn3c2=O)cc1OC	none (no result: RmlC RmlD mix)
Cc1nnc2sc(-c3cc4ccccc4o3)nn12	none (no result: RmlC RmlD mix)
